PubChem BioAssay (EPA / NIEHS)
Inconclusive results are not listed. Calls of active or inactive are those of the source. Rule for the calls: active = hit-call score of the fitted dose curve at least 0.9, where 1 is the maximum; inconclusive = response in the unintended direction; inactive = score below 0.9.

Legend:
[1] = TOX21_p53_BLA_p2_viability: Viability Assessment in the Tox21 HCT-116 p53 Agonism Beta-lactamase Assay, Phase 2 (AID 2283591);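 note: compound exposure lasted 16 h at 37 °C; actives lower the ATP signal meaning cytotoxicity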
Method in brief: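 HCT-116 p53-bla cells (4000/well) rested 5 h at 37C, then received compounds in DMSO (217-fold dilution) for 16 h at 37C, 5% CO2. After the CCF4 read, CellTiter-Glo was added; ATP luminescence was read after 30 min at room temperature.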

[2] = target: Cellular tumor antigen p53 (Homo sapiens) (UniProt P04637); test: TOX21_p53_BLA_p2_ratio: Tox21 HCT-116 p53 Agonism Beta-lactamase Assay, Ratio, Phase 2 (AID 2283592)
Cellular tumor antigen p53 (Homo sapiens), sequence (P04637 whole entry, looked up): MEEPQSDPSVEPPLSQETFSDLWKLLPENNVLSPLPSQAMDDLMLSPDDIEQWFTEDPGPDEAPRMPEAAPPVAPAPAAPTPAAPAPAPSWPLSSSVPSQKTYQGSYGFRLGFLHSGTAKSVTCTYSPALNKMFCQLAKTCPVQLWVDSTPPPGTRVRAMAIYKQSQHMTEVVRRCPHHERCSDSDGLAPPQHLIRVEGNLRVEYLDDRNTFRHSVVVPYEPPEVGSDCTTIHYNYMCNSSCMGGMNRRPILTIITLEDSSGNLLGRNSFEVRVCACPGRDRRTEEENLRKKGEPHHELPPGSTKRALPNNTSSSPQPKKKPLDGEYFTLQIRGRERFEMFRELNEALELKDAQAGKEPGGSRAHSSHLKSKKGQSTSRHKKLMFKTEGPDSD
Method in brief: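 HCT116 cells carrying a p53-responsive beta-lactamase reporter were plated, incubated 5 h at 37C, then dosed with compounds in DMSO (217-fold dilution) for 16 h. CCF4-AM substrate was added for 2 h at room temperature; the 460/530 nm emission ratio gave gain-of-signal activity relative to DMSO.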

[3] = target: Cellular tumor antigen p53 (Homo sapiens) (UniProt P04637); test: TOX21_p53_BLA_p3_ratio: Tox21 HCT-116 p53 Agonism Beta-lactamase Assay, Ratio, Phase 3 (AID 2283596)
Method in brief: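 HCT116 p53-bla cells (4000/well) given compound in DMSO (217-fold dilution) after 5 h, incubated 16 h at 37C. CCF4-AM substrate 2 h at room temperature; 460/530 nm emission ratio, gain fitted against DMSO.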

[4] = TOX21_p53_BLA_p4_viability: Viability Assessment in the Tox21 HCT-116 p53 Agonism Beta-lactamase Assay, Phase 4 (AID 2283597);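 note: hits lower the luminescence signal meaning cytotoxicity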
Method in brief: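 HCT116 p53-bla cells (4000/well) rested 5 h at 37C, then received compounds in DMSO (217-fold dilution) for 16 h at 37C, 5% CO2. CellTiter-Glo was added after the CCF4-AM read, and luminescence was read after 30 min at room temperature.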

[5] = target: Cellular tumor antigen p53 (Homo sapiens) (UniProt P04637); test: TOX21_p53_BLA_p5_ratio: Tox21 HCT-116 p53 Agonism Beta-lactamase Assay, Ratio, Phase 5 (AID 2283599)
Method in brief: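 HCT-116 cells carrying a p53-inducible beta-lactamase reporter were seeded at 4000 cells/well and dosed after 5 h with compound in DMSO (217-fold dilution). After 16 h at 37C, CCF4-AM substrate was added for 2 h, and the 460/530 nm emission ratio was scored as gain-of-signal versus DMSO.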

[6] = target: Cellular tumor antigen p53 (Homo sapiens) (UniProt P04637); test: TOX21_p53_BLA_p4_ratio: Tox21 HCT-116 p53 Agonism Beta-lactamase Assay, Ratio, Phase 4 (AID 2283601)
Method in brief: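 HCT116 cells carrying an inducible beta-lactamase reporter were plated at 4000 cells/well, rested 5 h, then exposed to compounds in DMSO (217-fold dilution) for 16 h at 37C. CCF4-AM substrate was loaded 2 h at room temperature; 460/530 nm emission ratio scored gain-of-signal versus DMSO.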

[7] = TOX21_p53_BLA_p5_viability: Viability Assessment in the Tox21 HCT-116 p53 Agonism Beta-lactamase Assay, Phase 5 (AID 2283600)
Method in brief: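 Cells were plated at 4000/well, rested 5 h at 37C, then given compounds in DMSO (217-fold dilution) for 16 h at 37C, 5% CO2. Following the CCF4-AM beta-lactamase read, CellTiter-Glo was added and luminescence was read after 30 min at room temperature.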

[8] = target: Thyroid hormone receptor alpha (Rattus norvegicus) + Thyroid hormone receptor beta (Rattus norvegicus) (UniProt P18113+P63059); test: TOX21_TR_LUC_GH3_Antagonist_Followup: Tox21 GH3 Thyroid Hormone Receptor Antagonism Luciferase Follow-Up Assay (AID 2283942)
Method in brief: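 Rat pituitary GH3 cells with a TRα/TRβ-driven luciferase reporter, 5 h attachment, then 15 concentrations (92 uM to 5nM final) plus 1.0 nM T3 agonist, 24 h at 37C/5% CO2. ONE-Glo luminescence; signal change fitted against DMSO baseline.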

[9] = target: THRA (gene 7067) (UniProt P10827); test: TOX21_TRA_COA_Antagonist_Followup_ratio: Tox21 Thyroid Hormone Receptor alpha Antagonism through Coactivator Recruitment Follow-Up Assay, Ratio (AID 2283953)
THRA (gene 7067), sequence (P10827 whole entry, looked up, the tested form may be a part): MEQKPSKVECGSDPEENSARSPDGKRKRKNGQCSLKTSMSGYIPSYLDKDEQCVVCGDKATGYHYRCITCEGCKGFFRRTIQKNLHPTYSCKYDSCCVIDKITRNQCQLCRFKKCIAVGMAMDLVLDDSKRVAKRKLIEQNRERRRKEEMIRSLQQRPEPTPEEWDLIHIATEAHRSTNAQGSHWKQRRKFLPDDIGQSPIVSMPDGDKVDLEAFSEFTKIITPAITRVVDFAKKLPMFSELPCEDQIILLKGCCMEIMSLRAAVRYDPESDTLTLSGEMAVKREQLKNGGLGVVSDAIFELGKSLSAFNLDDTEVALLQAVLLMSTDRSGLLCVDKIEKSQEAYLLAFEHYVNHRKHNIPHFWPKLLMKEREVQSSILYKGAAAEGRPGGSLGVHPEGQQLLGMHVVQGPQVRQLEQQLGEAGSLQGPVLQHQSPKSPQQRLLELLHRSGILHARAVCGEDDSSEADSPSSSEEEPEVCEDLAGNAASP
Method in brief: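 This follow-up to the GH3 luciferase screen checks specificity in a cell-free format. It measures SRC-2 coactivator peptide binding to TRα LBD by TR-FRET and scores loss of ratio signal relative to DMSO.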

[10] = target: THRB (gene 7068) (UniProt P10828); test: TOX21_TRB_BLA_Antagonist_Followup_ratio: Tox21 Thyroid Hormone Receptor beta Antagonism Beta-lactamase (BLA) Follow-Up Assay, Ratio (AID 2283958)
THRB (gene 7068), sequence (P10828 whole entry, looked up, the tested form may be a part): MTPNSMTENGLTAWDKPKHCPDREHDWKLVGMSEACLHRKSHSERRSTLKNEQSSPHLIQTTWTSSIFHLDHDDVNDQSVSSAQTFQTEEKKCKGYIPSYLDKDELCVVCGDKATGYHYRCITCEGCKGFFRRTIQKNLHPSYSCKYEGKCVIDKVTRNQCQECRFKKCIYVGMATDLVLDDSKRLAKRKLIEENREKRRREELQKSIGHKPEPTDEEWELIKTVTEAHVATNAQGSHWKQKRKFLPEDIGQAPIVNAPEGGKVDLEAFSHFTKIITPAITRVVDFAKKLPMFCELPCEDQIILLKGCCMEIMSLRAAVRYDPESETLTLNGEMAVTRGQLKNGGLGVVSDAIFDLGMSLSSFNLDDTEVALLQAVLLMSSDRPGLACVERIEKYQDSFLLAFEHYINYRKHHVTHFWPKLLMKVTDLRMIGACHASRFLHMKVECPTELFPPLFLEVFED
Method in brief: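 GAL4-DBD/human TRβ-LBD fusion in GeneBLAzer UAS-bla HEK293T cells, 3,000 cells/well in phenol red-free DMEM with 2% charcoal-stripped FBS; compounds at 11 concentrations in triplicate, 18 h at 37C. CCF4-AM substrate 2 h, 460:530 nm ratio relative to DMSO.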

[11] = TOX21_TRB_BLA_Antagonist_Followup_viability: Viability Assessment in the Tox21 Thyroid Hormone Receptor beta Antagonism Beta-lactamase (BLA) Follow-Up Assay (AID 2283961)
Method in brief: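 HEK293T cells stably expressing GAL4-DBD/human TRβ-LBD with UAS-bla reporter, 3,000 cells/well in phenol red-free DMEM, 2% charcoal-stripped FBS. Compounds at 11 concentrations in triplicate, 18 h at 37C/5% CO2; viability by CellTiter-Glo luminescence after 30 min at room temperature.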

[12] = target: THRB (gene 7068) (UniProt P10828); test: TOX21_TRB_COA_Antagonist_Followup_ratio: Tox21 Thyroid Hormone Receptor beta Antagonism through Coactivator Recruitment Follow-Up Assay, Ratio (AID 2283967)
Method in brief: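 Cell-free TR-FRET coactivator recruitment with GST-tagged TRβ LBD (5.0 nM) and fluorescein-labeled SRC-2 peptide (200 nM) detected by terbium anti-GST antibody (2 nM). The 520:495 nm emission ratio was normalized to DMSO (0%) and T3 (100%).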

Measured: AC50

CNCC[C@@H](Oc1ccccc1C)c1ccccc1
inactive: [1] | [2] | [3] | [4] | [5] | [6]

NC(=O)c1cc[n+](CC2=C(C(=O)O)N3C(=O)[C@@H](NC(=O)[C@@H](c4ccccc4)S(=O)(=O)[O-])[C@H]3SC2)cc1
inactive: [1] | [2] | [3] | [4] | [5] | [6]

CO[C@H]1C[C@@H]2CC[C@@H](C)[C@@](O)(O2)C(=O)C(=O)N2CCCC[C@H]2C(=O)O[C@H]([C@H](C)C[C@@H]2CC[C@@H](OCCO)[C@H](OC)C2)CC(=O)[C@H](C)/C=C(\C)[C@@H](O)[C@@H](OC)C(=O)[C@H](C)C[C@H](C)\C=C/C=C/C=C/1C
active: [1] 19.2 µM | [2] 17.9 µM | [3] 40.2 µM | [4] 21.9 µM | [5] 21.9 µM | [7] 20.6 µM | [6] 23 µM | [8] 0.00976 µM
inactive: [9] | [10] | [11] | [12]

CN1[C@@H]2CC[C@H]1CC(NC(=O)n1c(=O)[nH]c3ccccc31)C2 (stereo partly specified)
inactive: [1] | [2] | [3] | [4] | [5] | [6]

Cc1occc1S
inactive: [1] | [2] | [3] | [4] | [5] | [6]
